The values below come from PubChem BioAssay AID1224817 (Yan Lab, Georgia Cancer Center, Augusta University, 2016).

The campaign covered roughly 2,000 compounds. About 25 (1%) were called active.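 The calls were made as follows: active = log2 luciferase ratio at or below -0.5849, meaning signal at two thirds of solvent-only control or lower; inactive = the rest.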 What follows is part of a selection rich in actives, with near analogues and random picks from the rest.

The nature of this assay: eIF4E expression suppression, luciferase knock-in reporter – cell-based, HT1080, primary screen (AID 1224817).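 Also: luciferase reports endogenous eIF4E expression since it is co-expressed from the native EIF4E locus.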 The conditions noted are these: HT1080 EIF4E-luc2 knock-in reporter, 16 h, at 2.5 µM, stronger effect = lower value.
In the case of `Ic1ccc2c(c1)N(c1ccccc1)c1cc(N=c3ccc4nc5ccc(I)cc5n(-c5ccccc5)c-4c3)ccc1N2`, the log2 luciferase activity ratio was 0.338 (inactive).
As for `Nc1nc2c(c(=O)[nH]1)NC(CCNc1ccc(C(=O)O)cc1)CN2` (centres undefined), the log2 luciferase activity ratio was -0.0715 (inactive).
Regarding `CC(CSC(=N)N)C(N)=O` (centres undefined), the log2 luciferase activity ratio was 0.0537 (inactive).
In the case of `O=C(O)C1OC1C(=O)O` (centres undefined) it was -0.131 (inactive); in that of `NC(CCCCO)C(=O)O` (centres undefined), 0.0343 (inactive).
In the case of `COc1cccc2[nH]c(-c3ccccn3)nc12` it was 1.75 (inactive); in that of `O=C(O)c1cc(=O)[nH]c(=S)[nH]1`, 0.238 (inactive); in that of `CC(C)Cn1cnc2c(SCc3ccc(Cl)cc3Cl)nc(N)nc21`, 0.484 (inactive).
In the case of `N=C(N)c1ccc(/C=C/c2ccc(C(=N)N)cc2)cc1` it was -0.247 (inactive); in that of `O=P(O)(CCP(=O)(O)c1ccccc1)c1ccccc1`, 0.225 (inactive); in that of `OC(Cc1cccnc1)(c1ccccc1)c1ccccc1`, -0.0482 (inactive).
As for `O=C1c2ccccc2C(=O)N1CCCSc1ccccc1`, the log2 luciferase activity ratio is 0.412 (inactive).
The same measure for `CC(C)C(Nc1ncnc2nc[nH]c12)C(=O)O` (centres undefined): 0.37 (inactive).
The same measure for `O=C(O)C1C(C(=O)O)C(C(=O)O)C1C(=O)O` (centres undefined): -0.115 (inactive).
The same measure for `CCOc1ccc2c(ccc(/C=C\c3cc(C)c4cccnc4c3O)[n+]2C)c1`: -0.823 (active); for `O=C(Nc1ccc(Nc2ccc3c(c2)C(=O)c2ccccc2C3=O)c2c1C(=O)c1ccccc1C2=O)c1ccccc1`: 0.326 (inactive).
In the case of `O=C1c2cccc([N+](=O)[O-])c2C(=O)N1c1ncn[nH]1`, the log2 luciferase activity ratio is -0.0931 (inactive).
As for `O=C1COC(c2ccccc2O)=NN1CCCN1CCCC1`, the log2 luciferase activity ratio is 0.0493 (inactive).
In the case of `O=C(O)CCSC1=NCCN1` it was -0.275 (inactive); in that of `O=C(O)C1Cc2c([nH]c3ccccc23)C(CCCCO)N1` (centres undefined), -0.0145 (inactive).
Take `CC(C)CCC[C@@H](C)[C@H]1CC[C@H]2[C@@H]3CC[C@H]4C[C@H](N)CC[C@]4(C)[C@H]3CC[C@]12C`: the log2 luciferase activity ratio is 0.0721 (inactive).
In the case of `CC(C)(C)c1cc(Br)c(O)c(CN(Cc2cc(C(C)(C)C)cc(Br)c2O)C2CCCCC2)c1` it was 0.147 (inactive).
In the case of `NC(CC(=O)O)(Cc1ccccc1)C(=O)O` (centres undefined) it was -0.129 (inactive); in that of `CNC1C(OC2C(OC3C(O)C(O)C(N=C(N)N)C(O)C3N=C(N)N)OC(C)C2(O)/C=N/NC(N)=S)OC(CO)C(O)C1O` (centres undefined), -0.0125 (inactive); in that of `CC(=O)Nc1ccc(-c2cc(C(=O)O)c3cc4ccccc4cc3n2)cc1`, 0.356 (inactive).
The same measure for `C[C@@H]1C(=O)C[C@H]2C(C)(C)CCC[C@]2(C)[C@@]1(O)CCc1ccoc1`: -0.608 (active).
Consider `Cc1cc2ccccc2c[n+]1CC(O)C[n+]1cc2ccccc2cc1C`, for which the log2 luciferase activity ratio is -0.0398 (inactive).
In the case of `CN(C)CCCNc1cc(O)c2c(c1O)C(=O)c1ccccc1C2=O` it was 1.39 (inactive).
In the case of `Cc1[nH]n(-c2ccc(S(=O)(=O)O)cc2)c(=O)c1N=Nc1ccccc1`, the log2 luciferase activity ratio is 0.391 (inactive).
Consider `C[C@@H]1C[C@H]2[C@@H]3CCC4=CC(=O)C=C[C@]4(C)[C@@]3(Cl)[C@@H](Cl)C[C@]2(C)[C@@]1(O)C(=O)COP(=O)(O)O`, for which the log2 luciferase activity ratio is 0.28 (inactive).
As for `C[n+]1cccc(/C=C/c2ccc3cccc(O)c3n2)c1`, the log2 luciferase activity ratio was 0.721 (inactive).
In the case of `Cc1ncc(CSC(=N)N)n1Cc1ccccc1` it was 0.207 (inactive); in that of `CC(=O)NC1CONC1=O` (centres undefined), -0.303 (inactive); in that of `COc1ccc(CNC(C)C(=O)O)cc1` (centres undefined), -0.198 (inactive).
The same measure for `CCC(C(=O)C(C)C(O)C(C)CCc1ccc(C)c(O)c1C(=O)O)C1OC(CC)(C2CCC(O)(CC)C(C)O2)CC1C` (centres undefined): -0.243 (inactive).
For `CC(C)(N=NC(C)(C)C1=NCCN1)C1=NCCN1`, the log2 luciferase activity ratio was -0.215 (inactive).
In the case of `CS(=O)(=O)Nc1ccc(Nc2c3ccccc3nc3ccccc23)cc1` it was 0.308 (inactive); in that of `CC[C@@H]1CN(C)[C@H]2Cc3c([nH]c4ccccc34)C(=O)C[C@H]1C2C(=O)OC` (some centres undefined), -0.243 (inactive).
The same measure for `Oc1ccc(Cc2nccc3cc(O)c(O)cc23)cc1O`: -0.044 (inactive).
In the case of `CC1=C2[C@H]3OC(=O)[C@@H](C)[C@@H]3CC[C@@]2(C)C=C/C1=N\O` it was -0.026 (inactive); in that of `O=C(O)Cc1c[nH]c2ccc(F)cc12`, -0.736 (active).
`O=C(O)[C@@H]1[C@H](C(=O)O)[C@H](C(=O)O)C[C@@H]1C(=O)O`: the log2 luciferase activity ratio was -0.306 (inactive).
The same measure for `COc1ccc2c3c(ccc2c1)NC(C(=O)O)CC3` (centres undefined): 1.85 (inactive); for `N=C(N)SCc1cccc2c(=O)cc(-c3ccccc3)oc12`: -0.583 (inactive); for `COc1cc2c(cc1OC)C(CCN)=NCC2`: -0.216 (inactive).
The same measure for `NC(=O)N/N=C1/CCC(O)CC1CC(=O)O` (centres undefined): -0.0076 (inactive); for `Oc1ccc(-c2nc(-c3cccnc3)c(-c3ccc(F)cc3)[nH]2)cc1`: -0.338 (inactive); for `Cc1cc(N=Cc2c(CO)cnc(C)c2O)c(N=Cc2c(CO)cnc(C)c2O)cc1C.[Zn]`: 0.374 (inactive).
In the case of `O=C(O)CC1(C(=O)O)CCCCC1` it was -0.621 (active).
Regarding `COc1ccc(CCN(C)CCCC(C#N)(c2ccc(OC)c(OC)c2)C(C)C)cc1OC` (centres undefined), the log2 luciferase activity ratio is -0.662 (active).
The same measure for `OCCNc1ncnc2c1ncn2C1OC(CO)C(O)C1O` (centres undefined): -0.0424 (inactive); for `CN1CCN(CC(=O)N2c3ccccc3Sc3cc4ccccc4cc32)CC1`: 0.0693 (inactive); for `Nc1nc(Cl)cc(NCCO)n1`: -0.615 (active).
`O=S1(=O)OC(c2ccc(O)cc2)(c2ccc(O)cc2)c2ccccc21`: the log2 luciferase activity ratio was 0.424 (inactive).
For `Cc1cc(=Nc2ccc3c(c2)c(N)cc(C)[n+]3C)nc(N)n1C`, the log2 luciferase activity ratio was -0.0953 (inactive).
Consider `Sc1ccc2ccccc2c1CNCc1ccccc1`, for which the log2 luciferase activity ratio is 0.379 (inactive).
The same measure for `CC[C@]12CCCN3CCc4c(n(c5ccccc45)C(=O)C1)[C@@H]32`: -0.317 (inactive); for `C/C(=N\NC(=O)c1ccncc1)c1ccccc1Cl`: 0.497 (inactive); for `COc1cc2oc3cc(=O)cc4oc(-c5ccccc5)cc(c2c2c1CCC(c1ccccc1)O2)c43` (centres undefined): 0.143 (inactive).
